WRN helicase inh: WRN helicase (human) inhibition | actives 0.46% (n = 360,000) | Q14191 | AID 651768 | Potency, µM (top dose mostly 114 µM), without a hit: at the top dose activity change, negative = inhibition, usual class: inhibitors | WRN helicase unwinding, fluorescent forked duplex, kinetic; note: potency is the fitted concentration of half-maximal effect; % is set by controls: 0 for no effect and ±100 for the full control effect; nearly all actives have a fitted effect of over 55% in size
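Kinetic fluorescence helicase assay: unwinding of a quenched forked DNA duplex (100 nM final) with 2 mM ATP final raises red fluorescence (525/598 nm). Compounds sat 15 min at room temperature with 20 nM WRN beforehand.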
FEN1 inh-1: inhibitors of human flap endonuclease 1. P39748. Recombinant FEN1 flap cleavage, fluorescence, 15 min. Potency, µM (titrated, usually from 114 µM), for the others: at the highest dose activity change, negative = inhibition, actives largely listed as inhibitors. actives 0.35% (n = 390,000). AID 588795; note: potency is the fitted concentration of half-maximal effect; % is set by controls: 0 for no effect and ±100 for the full control effect; nearly all actives have a fitted effect of over 65% in size
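FEN1 at 10 nM, compound pretreatment for 15 min (room temperature), 50 nM final substrate to initiate; endpoint reads at 0 and 15 min; DMSO-only plates used as vehicle background.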
Pol eta inh-1: blocks human DNA polymerase eta activity; actives 1.2% (n = 390,000); AID 588591; Potency, µM (doses to about 114 µM), inactives show at the highest dose activity change, negative = inhibition, hits mostly inhibitors; Q9Y253; recombinant Pol eta, fluorescent DNA replication assay; note: potency is the fitted concentration of half-maximal effect; % is set by controls: 0 for no effect and ±100 for the full control effect
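Pol eta at 10 nM preincubated with compounds 15 min at room temperature; reaction started with fluorescent substrate (50 nM final) and read kinetically at 0 and 10 min.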
POLB inh: DNA polymerase beta (human) inhibition; P06746; Pol beta primer extension/strand displacement, fluorescence kinetic; Potency, µM (titrated, usually from 114 µM), inactives show at the highest dose activity change, negative = inhibition, actives largely listed as inhibitors; actives 1.3% (n = 340,000); note: potency is the fitted concentration of half-maximal effect; % is set by controls: 0 for no effect and ±100 for the full control effect
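Curves were derived by four-parameter Hill fits of normalized qHTS data. The kinetic fluorescent primer-extension read was taken at 0 and 10 min after 50 nM substrate, following a 15 min room-temperature preincubation of 10 nM enzyme with compounds.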
POLK inh: DNA polymerase kappa (human) inhibition. Q9UBT6. purified Pol kappa, fluorescent DNA synthesis assay, 10 min. Potency, µM (highest dose often 107 µM), without a hit: top-dose activity, negative = inhibition, actives largely listed as inhibitors. actives 0.53% (n = 400,000). AID 588579; note: potency is the fitted concentration of half-maximal effect; % is set by controls: 0 for no effect and ±100 for the full control effect
Target sequence (Q9UBT6 whole entry, looked up): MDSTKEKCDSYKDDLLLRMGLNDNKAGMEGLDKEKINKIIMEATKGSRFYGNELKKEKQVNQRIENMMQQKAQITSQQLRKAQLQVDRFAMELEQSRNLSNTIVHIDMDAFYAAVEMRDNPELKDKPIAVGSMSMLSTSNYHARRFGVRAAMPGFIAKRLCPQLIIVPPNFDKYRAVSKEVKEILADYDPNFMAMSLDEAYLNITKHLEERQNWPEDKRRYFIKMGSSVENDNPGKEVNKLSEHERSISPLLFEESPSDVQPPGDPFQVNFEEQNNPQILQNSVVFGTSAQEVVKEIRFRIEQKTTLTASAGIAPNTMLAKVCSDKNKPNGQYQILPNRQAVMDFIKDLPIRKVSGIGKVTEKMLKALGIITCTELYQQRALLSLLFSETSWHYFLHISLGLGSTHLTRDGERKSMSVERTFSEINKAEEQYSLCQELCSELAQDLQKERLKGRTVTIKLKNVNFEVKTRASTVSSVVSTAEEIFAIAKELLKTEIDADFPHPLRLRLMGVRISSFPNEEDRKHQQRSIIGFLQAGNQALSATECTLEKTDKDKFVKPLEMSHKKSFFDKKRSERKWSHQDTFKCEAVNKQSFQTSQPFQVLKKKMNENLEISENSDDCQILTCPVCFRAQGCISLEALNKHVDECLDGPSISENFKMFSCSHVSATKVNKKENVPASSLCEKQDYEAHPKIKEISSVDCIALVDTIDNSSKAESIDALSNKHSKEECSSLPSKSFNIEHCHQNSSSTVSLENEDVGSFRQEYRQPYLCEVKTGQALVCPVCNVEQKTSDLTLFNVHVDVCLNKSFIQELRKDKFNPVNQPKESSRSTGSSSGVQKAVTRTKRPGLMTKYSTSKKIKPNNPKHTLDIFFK
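Here, compound and 10 nM enzyme are combined for 15 min at room temperature; adding 50 nM substrate (final) starts DNA synthesis, tracked by fluorescence at 0 and 10 min against buffer-only wells.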
POLI inh: DNA polymerase iota (human) inhibition. Q9UNA4. AID 588590. actives 1% (n = 390,000). Potency, µM (series often up to 115 µM), without a hit: top-dose activity, negative = inhibition, most hits filed as inhibitors. Pol iota fluorescent replication assay, 10 min; note: potency is the fitted concentration of half-maximal effect
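Pol iota at 10 nM preincubated 15 min with compounds at room temperature; reaction started with fluorescent substrate, 50 nM final. Fluorescence read kinetically at 0 and 10 min; buffer-only wells as negative control.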
GALK confirm: galactokinase (human) inhibition, confirmation; shares compounds with Pol eta inh-1; purified GALK, Kinase-Glo ATP depletion luminescence; Potency, µM (series often up to 115 µM), for the others: at the highest dose activity, negative = inhibition, hits mostly inhibitors; actives 70% (n = 150)
Redox cycling: counter-screen for GALK inhibitors: redox cycling H2O2 generation; shares compounds with Pol eta inh-1; actives 40% (n = 150); Potency, µM (titrated, usually from 115 µM), without a hit: at the top dose activity change, negative = H2O2 signal, most hits filed as inhibitors; Phenol red-HRP H2O2 redox cycling, absorbance 600 nm
HEK293 tox: reduces HEK-293 cell viability in GALK counter-screen; shares compounds with Pol eta inh-1; HEK-293 viability, ATP luminescence (CellTiter-Glo), 24/48 h; Potency, µM (highest dose often 46.1 µM), without a hit: at the top dose activity change, negative = cytotoxicity, hits mostly inhibitors; actives 10% (n = 170); AID 2547; note: potency is the fitted concentration of half-maximal effect; % is set by controls: 0 for no effect and ±100 for the full control effect
Pol eta inh-2: Pol eta (human) inhibition, cherry-pick confirmation; shares compounds with Pol eta inh-1; Pol eta primer extension, TAMRA/BHQ fluorescence, 10 min; Potency, µM, most hits filed as inhibitors; actives 64% (n = 2,600); AID 720502; note: potency is the fitted concentration of half-maximal effect
FEN1 inh-2: confirmation of human FEN1 inhibitors; shares compounds with FEN1 inh-1; FEN1 flap cleavage, TAMRA/BHQ2 fluorogenic DNA substrate; Potency, µM, usual class: inhibitors; actives 79% (n = 880); AID 720498; note: potency is the fitted concentration of half-maximal effect; nearly all actives have a fitted effect of over 60% in size
Starred values were filed as active, the others as inactive; [ ] = dose if it differs, or a comment. Only some compounds are listed: those with a hit (about 2.4% of all), similar ones and a draw of the others. Calls come from the whole dose curve; as a rule, active = well fitted curve in the direction sought with a large enough effect; inconclusive = small, poorly fitted or top-dose-only effect, or another doubt; inactive = no such curve, though single readings can be large; an effect the other way counts as inactive or inconclusive.

`O=S1(=O)CCO[C@H]2CCCC[C@@H]2N1Cc1ccccc1Br` gave FEN1 inh-1 -21%, POLK inh -9% and POLI inh 9%.
`Cc1ccc(NC(=O)c2c(NC(=O)C(F)(F)F)sc3c2CCCCC3)cc1` gave FEN1 inh-1 inconclusive, Pol eta inh-1 50µM*, POLB inh inconclusive, POLK inh inconclusive, POLI inh inconclusive and Pol eta inh-2 inconclusive.
`O=C(NNc1cc(N2CCOCC2)nc(N2CCOCC2)n1)c1ccc([N+](=O)[O-])cc1` gave WRN helicase inh 0%[11.6 µM], FEN1 inh-1 -1%, Pol eta inh-1 89µM*, POLB inh 15%, POLK inh -4%, POLI inh 6.3µM*, GALK confirm 24µM*, Redox cycling 4.2µM*, HEK293 tox -12% and FEN1 inh-2 inconclusive.
`Cc1csc(N/N=C/c2ccc(O)c([N+](=O)[O-])c2)n1` gave WRN helicase inh inconclusive, FEN1 inh-1 79µM*, Pol eta inh-1 7.1µM*, POLB inh 25µM*, POLK inh 22µM*, POLI inh 13µM*, Pol eta inh-2 38* and FEN1 inh-2 67*.
`O=c1c2c3c(sc2n2cnnc2n1-c1ccccc1)N(Cc1ccccc1)CCC3` gave WRN helicase inh 0%, FEN1 inh-1 -10%, Pol eta inh-1 9%, POLB inh 12%, POLK inh -11% and POLI inh 40%.
Cc1ccc(S(=O)(=O)N(CC(O)Cn2c3ccccc3c3ccccc32)c2cccc(C(N)=O)c2)cc1 (centres undefined) was read as FEN1 inh-1 -27%, Pol eta inh-1 -8%, POLB inh 0%, POLK inh -10% and POLI inh -22%.
For Cc1ccccc1OCC(=O)Nc1nnc(SCc2cc(=O)n3cc(Cl)ccc3n2)s1 the results were FEN1 inh-1 12%, Pol eta inh-1 -4%, POLB inh -15%, POLK inh -9%[60.1 µM] and POLI inh -10%.

High-throughput results (PubChem BioAssay)
